Experimental data as given in PubChem BioAssay AID1159580 (chemical genetic matrix, 2015).
Values joined by “and” are separate entries in the source; they are usually repeats but may differ in a detail not shown here. Equal entries are not always repeated. Out of some 5,500 compounds screened, about 2,000 (36%) were called active. Inconclusive results (about 18%) are left out. Rule as the data show it: active = normalized growth mostly below about 0.91 (no sharp cut-off); inconclusive = no clear call, values can overlap the other calls; inactive = mostly above about 0.92. This is one part of the list.

Experiment: chemical genetic growth profiling, strain panel (AID 1159580);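 also: tested at 20 µM; growth read once vehicle control cultures reached saturation at 30 °C; 1 = growth at the plate median or of vehicle wells; lower values mean less growth of the strain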
Details: S. cerevisiae deletion strains, growth OD

Measured: normalized growth

CCN(CC)CCOC(=O)C1(C2CCCCC2)CCCCC1
inactive: locus YAL021C, strain ccr4, active compounds read low 0.925 | locus YAL026C, strain drs2, active compounds read low 0.97 | locus YAL030W, strain snc1, active compounds read low 0.985 | locus YAL040C, strain CLN3, active compounds read low 1.01 | locus YBL061C, strain skt5, active compounds read low 0.99 | locus YBR009C, strain hhf1, active compounds read low 0.97 | locus YBR021W, strain FUR4, active compounds read low 0.862 | locus YBR023C, strain chs3, active compounds read low 0.972 | locus YBR171W, strain sec66, active compounds read low 0.987 | locus YBR229C, strain ROT2, active compounds read low 1.01 | locus YBR231C, strain swc5, active compounds read low 0.998 | locus YBR279W, strain paf1, active compounds read low 0.973 | locus YCL011C, strain gbp2, active compounds read low 0.928 | locus YCL016C, strain dcc1, active compounds read low 0.95 | locus YCL029C, strain bik1, active compounds read low 0.99 | locus YCL061C, strain MRC1 (second series), active compounds read low 0.998 | locus YCL069W, strain vba3, active compounds read low 0.996 | locus YCR088W, strain abp1, active compounds read low 0.988 | locus YDL005C, strain med2, active compounds read low 0.985 | locus YDL035C, strain GPR1, active compounds read low 1.02 | locus YDL040C, strain nat1, active compounds read low 0.99 | locus YDL074C, strain BRE1, active compounds read low 0.965 | locus YDL101C, strain DUN1, active compounds read low 0.998 | locus YDL134C, strain PPH21, active compounds read low 1.02 | locus YDL185W, strain tfp1, active compounds read low 1 | locus YDL192W, strain arf1, active compounds read low 0.985 | locus YDR001C, strain nth1, active compounds read low 0.979 | locus YDR069C, strain doa4, active compounds read low 0.983 | locus YDR101C, strain arx1, active compounds read low 0.995 | locus YDR137W, strain rgp1, active compounds read low 1.08 | locus YDR150W, strain NUM1, active compounds read low 1.01 and 0.995 | locus YDR159W, strain sac3, active compounds read low 0.945 | locus YDR162C, strain NBP2, active compounds read low 1.01 | locus YDR195W, strain ref2 0.994 | locus YDR297W, strain sur2, active compounds read low 0.99 | locus YDR318W, strain mcm21, active compounds read low 0.972 | locus YDR334W, strain swr1, active compounds read low 0.98 | locus YDR335W, strain msn5, active compounds read low 0.981 | locus YDR363W, strain ESC2, active compounds read low 0.971 | locus YDR388W, active compounds read low 0.982 | locus YDR392W, strain spt3, active compounds read low 0.875 | locus YDR502C, strain sam2, active compounds read low 0.956 | locus YEL003W, strain gim4, active compounds read low 0.987 | locus YEL037C, strain rad23, active compounds read low 0.983 | locus YEL061C, strain CIN8 (second series), active compounds read low 0.978 | locus YEL061C, strain CIN8, active compounds read low 1 | locus YER002W, strain NOP16, active compounds read low 1.02 | locus YER015W, strain faa2, active compounds read low 0.944 | locus YER016W, strain bim1, active compounds read low 0.969 | locus YER110C, active compounds read low 0.988 | locus YER111C, strain swi4, active compounds read low 0.993 | locus YER155C, strain BEM2 (second series), active compounds read low 0.976 | locus YER155C, strain BEM2, active compounds read low 1.01 | locus YER167W, strain BCK2, active compounds read low 1.01 | locus YFR010W, strain ubp6, active compounds read low 0.972 | locus YGL078C, strain dbp3, active compounds read low 0.983 | locus YGL086W, strain mad1, active compounds read low 0.971 | locus YGL167C, strain pmr1, active compounds read low 0.985 | locus YGL173C, strain kem1, active compounds read low 1 | locus YGL227W, strain vid30, active compounds read low 0.974 | locus YGL240W, strain doc1, active compounds read low 0.984 | locus YGL248W, strain PDE1, active compounds read low 0.991 | locus YGL253W, strain hxk2, active compounds read low 0.985 | locus YGR078C, strain PAC10, active compounds read low 0.972 and 1.05 | locus YGR135W, strain pre9, active compounds read low 0.921 | locus YGR252W, strain gcn5, active compounds read low 0.889 | locus YHR013C, strain ard1, active compounds read low 0.944 | locus YHR027C, strain rpn1, active compounds read low 0.968 | locus YHR030C, strain SLT2, active compounds read low 1 and 1.05 | locus YHR079C, strain IRE1 (second series), active compounds read low 0.982 | locus YHR079C, strain IRE1, active compounds read low 1.02 | locus YHR094C, strain hxt1, active compounds read low 0.992 | locus YHR129C, strain ARP1, active compounds read low 1 | locus YHR142W, strain chs7, active compounds read low 0.987 | locus YHR200W, strain rpn10, active compounds read low 0.986 | locus YIL066C, strain RNR3, active compounds read low 1.01 | locus YIL073C, strain SPO22, active compounds read low 0.997 | locus YIL125W, strain kgd1, active compounds read low 0.99 | locus YIR030C, strain dcg1, active compounds read low 0.997 | locus YJL092W, strain hpr5, active compounds read low 0.969 | locus YJL095W, strain BCK1 (second series), active compounds read low 0.978 | locus YJL095W, strain BCK1, active compounds read low 0.929 and 1.04 | locus YJL115W, strain asf1, active compounds read low 0.983 | locus YJL129C, strain trk1, active compounds read low 0.98 | locus YJL134W, strain LCB3, active compounds read low 1.01 | locus YJL154C, strain vps35, active compounds read low 0.982 | locus YJL164C, strain tpk1, active compounds read low 0.951 | locus YJL166W, strain qcr8, active compounds read low 1 | locus YJL168C, strain set2, active compounds read low 0.981 | locus YJL187C, strain SWE1 (second series), active compounds read low 0.974 | locus YJR043C, strain POL32, active compounds read low 1.06
active: locus YAL013W, strain DEP1, active compounds read low 0.892
